{"source": "PubChem BioAssay AID588466", "about": "(NMMLSC, 2011)", "note": "Hit rate of the full screen: of about 2,100 compounds, about 30 (1%) were called active. Not all results are given here. Values without a mark were called inactive.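 Rule for the calls: active = compounds whose mean binding response over two repeats is below 75% of the DMSO control; inactive = the rest.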"}
{"biological_target": "Desmoglein-3 (Homo sapiens) (UniProt P32926)", "sequence (P32926 whole entry, looked up)": "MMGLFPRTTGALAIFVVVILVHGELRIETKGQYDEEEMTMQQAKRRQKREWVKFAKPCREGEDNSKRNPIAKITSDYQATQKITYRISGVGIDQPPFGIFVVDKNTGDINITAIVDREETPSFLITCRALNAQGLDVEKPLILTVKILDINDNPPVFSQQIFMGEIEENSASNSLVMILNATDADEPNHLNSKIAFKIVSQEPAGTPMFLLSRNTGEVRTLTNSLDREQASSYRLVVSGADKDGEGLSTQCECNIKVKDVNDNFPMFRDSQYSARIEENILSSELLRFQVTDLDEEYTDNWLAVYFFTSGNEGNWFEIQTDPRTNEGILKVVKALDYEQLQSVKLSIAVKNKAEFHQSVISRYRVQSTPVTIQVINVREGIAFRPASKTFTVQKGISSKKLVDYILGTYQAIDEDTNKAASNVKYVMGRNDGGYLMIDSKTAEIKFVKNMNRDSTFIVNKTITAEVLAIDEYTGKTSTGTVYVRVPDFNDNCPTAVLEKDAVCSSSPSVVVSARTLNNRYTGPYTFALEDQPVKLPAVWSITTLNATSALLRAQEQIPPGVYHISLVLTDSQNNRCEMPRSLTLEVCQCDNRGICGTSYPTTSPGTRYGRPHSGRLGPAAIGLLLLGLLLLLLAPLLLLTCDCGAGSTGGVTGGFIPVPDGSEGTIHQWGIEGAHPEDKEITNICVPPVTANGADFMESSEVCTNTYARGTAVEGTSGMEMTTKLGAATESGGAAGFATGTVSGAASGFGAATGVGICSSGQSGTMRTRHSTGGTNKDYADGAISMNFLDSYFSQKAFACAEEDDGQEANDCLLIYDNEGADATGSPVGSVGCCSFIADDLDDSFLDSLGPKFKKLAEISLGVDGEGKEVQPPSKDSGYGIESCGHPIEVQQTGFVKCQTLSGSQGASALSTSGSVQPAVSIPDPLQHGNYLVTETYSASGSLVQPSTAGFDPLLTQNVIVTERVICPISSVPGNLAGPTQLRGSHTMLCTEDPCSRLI", "experiment": "blockers of pemphigus antibody–desmoglein-3 interaction – biochemical, cherry pick 1, bead-based, flow cytometry, confirmation (AID 588466);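 note: 100% = 2% DMSO vehicle and 0% = excess soluble DSG3 blocking control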", "settings": "Protein G beads with DSG3, scFv-GFP binding, at 10 µM, stronger effect = lower value"}
{"compound": "COC(=O)c1ccc(N(C(=O)CNC(=O)c2ccco2)C(C(=O)NCC2CCCO2)c2ccc(OC)c(OC)c2)cc1", "note": "(stereo unspecified)", "binding response (% of DMSO)": "104%"}
{"compound": "O=C1c2ccc(-c3ccc(F)cc3OCc3ccccc3)cc2S(=O)(=O)c2cccc(C(=O)N3CCN(c4ncc(Br)cn4)CC3)c21", "binding response (% of DMSO)": "84.2%"}
{"compound": "CCN1C(=O)[C@H]2[C@@H](c3ccc(C)cc3)N3C(=O)N(c4ccc(OC)cc4)C(=O)[C@@]3(Cc3ccccc3)[C@H]2C1=O", "binding response (% of DMSO)": "98.4%"}
{"compound": "CCOc1ccc(NC(=O)c2nc(SCC)ncc2Cl)cc1", "binding response (% of DMSO)": "101%"}
{"compound": "CC(C)c1ccccc1NS(=O)(=O)N(C)C", "binding response (% of DMSO)": "99.3%"}
{"compound": "COc1ccc(S(=O)(=O)N2CCN(CC(=O)Nc3cc(Cl)ccc3Cl)CC2)cc1", "binding response (% of DMSO)": "95%"}
{"compound": "CCc1nnc(NC(=O)CCC(=O)NCc2ccccc2Cl)s1", "binding response (% of DMSO)": "97.5%"}
{"compound": "CN(C)S(=O)(=O)c1cccc(NC(=O)COC(=O)c2cc3ccccc3oc2=O)c1", "binding response (% of DMSO)": "90.6%"}
{"compound": "COc1ccc(CCN2CC(C(=O)OCC(=O)NC(Cc3ccccc3)C(C)=O)CC2=O)cc1OC", "note": "(stereo unspecified)", "binding response (% of DMSO)": "102%"}
{"compound": "COc1ccc(-c2csc(NC(=O)c3cc(C)on3)c2C#N)cc1OC", "binding response (% of DMSO)": "97.8%"}
{"compound": "O=c1c2nnn(Cc3ccc(Cl)cc3)c2ncn1Cc1ccc(F)cc1", "binding response (% of DMSO)": "93.7%"}
{"compound": "COc1ccc(-n2c(SCC(=O)O)nc3sc4c(c3c2=O)CCCC4)cc1", "binding response (% of DMSO)": "103%"}
{"compound": "COc1ccc(NC(=O)NN2CCN(C)CC2)c(OC)c1", "binding response (% of DMSO)": "99.8%"}
{"compound": "Cc1cc2ccccc2n1CCNC(=O)c1ccc(S(=O)(=O)N2CCCCC2)cc1", "binding response (% of DMSO)": "94.7%"}
{"compound": "CC(C)Oc1ccc(C(=O)Nc2ccc(NC(=O)c3ccco3)c(Cl)c2)cc1", "binding response (% of DMSO)": "100%"}
{"compound": "CCCOC(=O)CSc1nc(N)c(C#N)c(CC)c1C#N", "binding response (% of DMSO)": "108%"}
{"compound": "CN(Cc1cc2ccccc2[nH]c1=O)S(C)(=O)=O", "binding response (% of DMSO)": "100%"}
{"compound": "CCSc1nnc(NC(=O)CSc2nnc(CNC(=O)c3ccc(OC)cc3)o2)s1", "binding response (% of DMSO)": "102%"}
{"compound": "CC(=O)c1c(C)[nH]c(C(=O)NCc2ccc(Cl)cc2)c1C", "binding response (% of DMSO)": "105%"}
{"compound": "O=C(c1cnn(-c2nc3ccccc3s2)c1)c1ccccc1O", "binding response (% of DMSO)": "102%"}
{"compound": "CC(=O)c1ccc(NC(=O)Cn2cnc(S(=O)(=O)N3CCc4ccccc43)c2)cc1", "binding response (% of DMSO)": "94.8%"}
{"compound": "Fc1ccc2nc(C3CCCCN3Cc3nc(CC4CC4)no3)[nH]c2c1", "note": "(stereo unspecified)", "binding response (% of DMSO)": "102%"}
{"compound": "CC(=O)Nc1ccc(C(=O)OCC(=O)c2ccc(S(=O)(=O)N3CCCCC3)cc2)cc1", "binding response (% of DMSO)": "110%"}
{"compound": "Cc1ccc(/C=N/N2CCN(c3ccc(Cl)cc3)CC2)o1", "binding response (% of DMSO)": "101%"}
{"compound": "COc1cccc(C(=O)NCc2ccc3c(c2)cc(C)n3C)c1", "binding response (% of DMSO)": "109%"}
{"compound": "Cc1ccc(Sc2ncccc2COC(=O)Nc2c(C)cccc2C)cc1", "binding response (% of DMSO)": "96.3%"}
{"compound": "CCOc1ccccc1NS(=O)(=O)c1ccc2[nH]c(=O)[nH]c2c1", "binding response (% of DMSO)": "89.3%"}
{"compound": "Cc1ccc(NS(=O)(=O)c2ccc3c(c2)oc(=O)n3C)cc1F", "binding response (% of DMSO)": "99.5%"}
{"compound": "O=C(Nc1nc(-c2ccccc2)c(-c2ccccc2)s1)c1ccc(S(=O)(=O)N2CCCCC2)cc1", "binding response (% of DMSO)": "96.3%"}
{"compound": "COc1ccc(NC(=O)Cn2nnc(C(=O)NCc3ccccc3)c2N)cc1Cl", "binding response (% of DMSO)": "76.4%"}
{"compound": "COc1ccc(C(=O)NCc2nnc(SCC(=O)N3CCc4ccccc43)n2C2CCCCC2)cc1", "binding response (% of DMSO)": "91%"}
{"compound": "COc1ccc(-n2ccc(=O)c(C(=O)Nc3ccc(S(=O)(=O)Nc4nccs4)cc3)n2)cc1", "binding response (% of DMSO)": "99.6%"}
{"compound": "CCOC(=O)c1cc(-c2ccc(/C=C3/C(=O)N(c4ccc(C(=O)O)cc4)N=C3C)o2)ccc1Cl", "binding response (% of DMSO)": "54.4% (active)"}
{"compound": "C=CCN1C2CCCC1CC(NC(=O)Nc1cccc(C(C)=O)c1)C2", "note": "(stereo unspecified)", "binding response (% of DMSO)": "104%"}
{"compound": "COc1ccc(C)cc1NS(=O)(=O)c1ccc2c(c1)CCN2C(C)=O", "binding response (% of DMSO)": "99.4%"}
{"compound": "COc1ccc(C(=O)Nn2c(C)nc3ccccc3c2=O)cc1Br", "binding response (% of DMSO)": "98%"}
{"compound": "CCc1cc2cc3c(cc2nc1SCC(=O)Nc1cc(C)on1)OCO3", "binding response (% of DMSO)": "103%"}
{"compound": "CCCCCC(=O)N1C[C@@H](O)[C@H](n2cc(-c3ccc(F)cc3)nn2)C[C@@H]1c1ccc(OC)cc1", "binding response (% of DMSO)": "99.7%"}
{"compound": "Cc1cc(NC(=O)CSc2nccn2-c2ccc(Cl)cc2)no1", "binding response (% of DMSO)": "103%"}
{"compound": "CC(=O)C1=C(O)CC(c2ccccc2)CC1=NCCc1c(C)[nH]c2ccc(C)cc12", "note": "(stereo unspecified)", "binding response (% of DMSO)": "96.5%"}
{"compound": "COc1cccc(-c2nc(NCc3ccco3)c3ccccc3n2)c1O", "binding response (% of DMSO)": "89.5%"}
{"compound": "CSc1nc(C2CC2)cc(-c2cccs2)c1C#N", "binding response (% of DMSO)": "94.5%"}
{"compound": "Cc1cc(C)n2c(SCC(=O)N3CCN(S(=O)(=O)c4ccc(Cl)cc4)CC3)nnc2n1", "binding response (% of DMSO)": "92.2%"}
{"compound": "CC1C(=O)N2CCCc3cc(S(=O)(=O)N4CCC(C(N)=O)CC4)cc1c32", "note": "(stereo unspecified)", "binding response (% of DMSO)": "104%"}
{"compound": "COc1ccc(S(=O)(=O)N2CCCCCC2)cc1N", "binding response (% of DMSO)": "100%"}
{"compound": "CC1=CCC2C(=O)N(c3ccc(C)c(Br)c3)C(=O)C2C1", "note": "(stereo unspecified)", "binding response (% of DMSO)": "109%"}
{"compound": "Cc1ccc(NS(=O)(=O)c2ccc3c(c2)n(C)c(=O)n3C)cc1", "binding response (% of DMSO)": "100%"}
{"compound": "COc1ccc(Br)c(C(=O)Nc2cccc(S(=O)(=O)N3CCOCC3)c2)c1", "binding response (% of DMSO)": "98.5%"}
{"compound": "CCCN(CCC)CCNC(=O)Cn1cnc2sc(C)c(S(=O)(=O)N3CCOCC3)c2c1=O", "binding response (% of DMSO)": "99.3%"}
{"compound": "Cc1nnc(NC(=O)c2ccc(-c3ccc(Cl)cc3)o2)s1", "binding response (% of DMSO)": "104%"}
{"compound": "CCOC(=O)c1c(S(=O)(=O)NCC(C)c2ccccc2)c(C)n(C)c1C", "note": "(stereo unspecified)", "binding response (% of DMSO)": "97.9%"}
{"compound": "COc1ccc2cc(C(=O)COC(=O)COc3ccc4c(C)cc(=O)oc4c3)ccc2c1", "binding response (% of DMSO)": "91.2%"}
{"compound": "O=C(Nc1cccc(NC(=O)c2ccc(Cl)cc2)n1)c1ccc(Cl)cc1", "binding response (% of DMSO)": "100%"}
{"compound": "CCN(CC(=O)Nc1ccc(S(=O)(=O)N2CCCCC2)cc1)Cc1ccccc1", "binding response (% of DMSO)": "98%"}
{"compound": "COc1ccc(-c2cc(=O)oc3cc(OCC(=O)Nc4ccccn4)ccc23)cc1", "binding response (% of DMSO)": "88.2%"}
{"compound": "CCc1ccc(Cn2nnc(C(=O)Nc3ccc(OC)cc3OC)c2N)cc1", "binding response (% of DMSO)": "96.2%"}
